# MCF10A rereplic – induces DNA re-replication in MCF 10a normal breast cells. Potency, µM (doses to about 46.1 µM), for inactives: at the highest dose activity, positive = re-replication, actives largely listed as activators. MCF 10A DNA re-replication, Hoechst nuclear intensity, 48 h. 350,000 compounds, 2.9% hits; further: % of control where 0% means no effect; nearly all actives have a fitted effect of over 50% in size
# KB-V1 MDR tox – KB-V1 MDR subline cytotoxicity | KB-V1 MDR cells viability, CellTiter-Glo, 72 h | Potency, µM (highest dose often 46.1 µM), actives largely listed as cytotoxic | 400,000 compounds, 3.4% hits | AID 1347076; further: on the % scale 0 is the no-effect control and ±100 the full control effect; nearly all actives have a fitted effect of over 60% in size
#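 qHTS viability screen in drug-selected KB-V1 MDR cells: 72 h compound treatment at 37 degrees C, ATP luminescence end point.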
# KB-3-1 cytotox – kills parental KB-3-1 adenocarcinoma cells; KB-3-1 viability, CellTiter-Glo ATP luminescence, 72 h; Potency, µM (doses to about 46.1 µM), actives largely listed as cytotoxic; 400,000 compounds, 1.4% hits; AID 1347075; further: on the % scale 0 is the no-effect control and ±100 the full control effect; nearly all actives have a fitted effect of over 60% in size
#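 KB-3-1 cells, DMEM (no phenol red) + 10% FBS; compound by pin transfer, 72 h, 37 °C. Readout: CellTiter-Glo luminescence after 10 min. Data normalized, curve-fitted.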
# ELG1 repair inh – ELG1-dependent DNA repair inhibition | HEK293T ELG1-luciferase reporter, luminescence, 16 h; DNA damage induced by 5-fluorouridine | Potency, µM (series often up to 46.1 µM), for the others: at the highest dose activity change, negative = inhibition, actives largely listed as inhibitors | 330,000 compounds, 2.3% hits | AID 504467; further: on the % scale 0 is the no-effect control and ±100 the full control effect; nearly all actives have a fitted effect of over 55% in size
#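 5-Fluorouridine DNA damage + compound/DMSO, 2,000 cells/well, 16 h, 37 °C/5% CO2. ONE-Glo, 30 min RT, luminescence. Readout = decrease in reporter signal.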
# SW480 rerep – induces DNA re-replication in SW480 colon adenocarcinoma cells | SW480 DNA re-replication, Hoechst DNA content imaging, 48 h | Potency, µM (series often up to 46.1 µM), for the others: at the top dose re-replication activation, hits mostly activators | 340,000 compounds, 1.8% hits | AID 624297; further: % of control where 0% means no effect; nearly all actives have a fitted effect of over 55% in size
#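 First, 250 cells per well were seeded. Next, compound or vehicle (23 nL) was pinned in, plates sat 48 hr at 37 C. Finally Hoechst was added for 40 min before fluorescence scanning.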
# * hit, by the source's call; i = inactive; ? = inconclusive; . = no result given. Hits are enriched below; roughly 8.1% of the tested compounds scored in any of these assays. The call rests on the fitted dose curve; in most records, active means well fitted curve in the direction sought with a large enough effect; inconclusive means small, poorly fitted or top-dose-only effect, or another doubt; inactive means no such curve, though single readings can be large; an effect the other way counts as inactive or inconclusive. Potency means the concentration at half of the fitted maximal effect.
SMILES,MCF10A rereplic,KB-V1 MDR tox,KB-3-1 cytotox,ELG1 repair inh,SW480 rerep
O=C1/C(=C/c2ccccc2)CN(C(=O)CCN2CCOCC2)C/C1=C\c1ccccc1,2.3µM*,?,i,.,?
COc1ccc(/C=N/Nc2nc(-c3ccc(Cl)cc3)cc(C(F)(F)F)n2)cc1OC,26%,7.3µM*,i,?,-4%
COc1ccc(OC)c(NC(=O)CSc2nnc(Cc3cccn3C)n2CCc2ccccc2)c1,-4%,7.3µM*,i,?,14%
C=CCNC(=O)c1ccc2c(=O)n(Cc3ccccc3OC)c(=S)[nH]c2c1,-4%,i,i,-2%,-12%
CC(=O)N1CCc2cc(S(=O)(=O)CCC(=O)N3CCc4ccccc4C3)ccc21,5%,i,i,-2%,12%
OCCNCc1cc(Br)ccc1OCc1ccccc1Cl,?,?,?,-16%,11%
C=CCC[C@H](Cc1ccc(F)cc1)C(=O)OC[C@@H](Cc1c[nH]c2ccccc12)NC(=O)[C@@H](CC=C)CC(=O)N(CCO)Cc1ccccc1,?,?,?,26µM*,?
O=C(Cc1cccc([N+](=O)[O-])c1)Nc1cccc(C(=O)N2CCCCC2)c1,2%,i,i,16µM*,-13%
O=C(Nc1ccc(C(=O)O)cc1)Nc1cccc2ccccc12,3%,i,i,4%,-3%
Cc1ccc(S(=O)(=O)NCc2ccncc2)cc1,?,i,?,?,?
COc1ccc(NC(=O)C2Cc3c(-c4cccc(NC(C)=O)c4)ccnc3O2)cn1 (stereo unspecified),.,i,4.6µM*,.,.
CCOc1ccccc1C(=O)Nc1ccccc1O,0%,i,i,?,-12%
COC(=O)c1ccccc1N(C)S(C)(=O)=O,-2%,i,i,-12%,-10%
CCN(CC)S(=O)(=O)c1ccc(NC(=O)C2c3ccccc3Oc3ccccc32)cc1,-38%,18µM*,i,10%,2%
Cc1ccc2c(c1)C(=O)C(=O)N2CCCOc1ccccc1C,?,i,?,12%,30%
CCN(CC)CCCNC(=O)c1cc2nc(-c3ccccc3)cc(C(F)(F)F)n2n1,1µM*,i,i,-8%,-8%
COC(=O)c1c(NC(=O)CN2CCN(Cc3ccc4c(c3)OCO4)CC2)sc(C)c1C,?,?,?,8.2µM*,?
COC(=O)c1c(N(S(C)(=O)=O)S(C)(=O)=O)sc2c1CCN(c1ncc(C(F)(F)F)cc1Cl)C2,?,i,i,-4%,-1%
COc1ccc(Cl)cc1NC(=O)CSc1nc2ccsc2c(=O)n1CC1CCC(C(=O)O)CC1 (stereo unspecified),0%,i,i,?,-7%
COc1ccc(OC)c(Nc2ncnc3c2cnn3-c2cccc(C)c2)c1,?,?,?,?,7.3µM*
CCOc1cc(S(=O)(=O)n2cc(-c3ccc(F)cc3)c(N)n2)cc(OCC)c1OCC,15%,16µM*,?,15µM*,?
Cc1nc(-c2cccc(NC(=O)c3cccc(S(=O)(=O)N4CCCC4)c3)c2)cs1,5%,i,?,18µM*,-23%
Cc1cc(C)cc(N(CCC#N)C(=O)COC(=O)CCc2c[nH]c3ccccc23)c1,-1%,21µM*,i,-5%,-3%
CCN(Cc1ccccc1)c1ccc(N=Nc2nn(C)c(C)c2[N+](=O)[O-])cc1,0%,6.5µM*,?,?,-12%
COc1ccc(-c2sc3cc(OC)c(OC)cc3c2-c2ccc(O)cc2)cc1,?,i,i,?,21µM*
SMILES,MCF10A rereplic,KB-V1 MDR tox,KB-3-1 cytotox,ELG1 repair inh,SW480 rerep
COc1ccc2c(c1)OC[C@H]1[C@H]2N2C(=O)c3cc(C)ccc3NC(=O)[C@@]2(C)[C@H]1c1ccccc1,?,i,i,-3%,10µM*
COc1ccc2cc3cc(C(=O)N(C)C4CCCCC4)oc3nc2c1,8%,?,?,?,?
c1ccc(Cn2nnnc2C(c2cccs2)N2CCc3ccccc3C2)cc1 (stereo unspecified),?,i,i,-13%,?
C=CCNc1nc(-c2c(C)nc3ncccn23)cs1,-3%,i,i,-2%,-6%
CS(=O)(=O)N(CCc1ccccc1)CC(=O)N1CCCCC1,12%,i,i,.,0%
CCn1nc([N+](=O)[O-])c(C(C#N)c2nc3ccccc3n2C)c(Cl)c1=O (stereo unspecified),?,i,i,0%,-2%
COc1ccc(CNC(=O)c2cnn(-c3ccc(F)cc3)c2-n2cccc2)cc1,.,?,i,.,.
CC(=O)NC(Cc1ccccc1F)C(=O)NC1CCN(C(=O)c2cnccn2)CC1 (stereo unspecified),-3%,i,i,0%,-1%
Nc1c(NC2CCCCC2)c2ccccc2oc1=O,2%,16µM*,i,-18%,2%
Nc1ccc(/C=C/C(=O)c2ccco2)cc1,18%,i,i,?,2%
COc1ccccc1NC(=O)N1c2ccc(F)cc2CCC1C (stereo unspecified),12%,i,i,10%,-2%
COc1cc(/C=N/Nc2nc3c(c(=O)n(C)c(=O)n3C)n2Cc2ccccc2)ccc1OC(=O)c1ccco1,?,9.2µM*,?,18µM*,?
COc1cc(/C=C(\C#N)c2nc3ccccc3s2)ccc1OCC(=O)Nc1ccccc1,6.5µM*,9.2µM*,?,4%,?
O=C(CCc1nc2ccccc2[nH]1)Nc1ccc(F)cc1,0%,12µM*,i,8%,-6%
CN1CCN(C(=S)SCc2nc(N)nc(Nc3ccc(F)cc3)n2)CC1,-1%,i,i,-18%,-6%
Cc1cccnc1Nc1nc(-c2ccccn2)cs1,9.2µM*,4.1µM*,1.5µM*,?,?
N#Cc1c(N2CCN(C(=O)c3ccco3)CC2)nc(-c2ccccc2)c2c1CCCC2,7%,21µM*,i,26µM*,8%
CN1CCN(C(=O)c2ccc(CN3CCOCC3)cc2)CC1,13%,i,i,6%,-2%
COc1cc(C2C3=C(COC3=O)OC(C)(C)Oc3cc4c(cc32)OCO4)cc(OC)c1OC (stereo unspecified),1.2µM*,3.7µM*,0.73µM*,.,1.2µM*

# High-throughput results deposited in PubChem BioAssay by National Center for Advancing Translational Sciences (NCATS).
